# In PubChem BioAssay AID2071 (Sanford-Burnham Center for Chemical Genomics, 2009):
# Among all 280,000 compounds or so, about 1,700 (0.61%) were called active. No stated cut-off is given here; in the data, active means inhibition mostly above about 24% (no sharp cut-off); inactive means mostly below about 32%. This excerpt belongs to a sample that is enriched for actives.
# Assay: NALP1 inflammasome inhibitors in reconstituted yeast, colorimetric, S. cerevisiae, triplicate retest (AID 2071)
# Conditions: S. cerevisiae NALP1/ASC/caspase-1 growth, X-gal OD620, 72 h, stronger effect = higher value
smiles,measurement,setting,value
Cc1nc(NCCN)c(C#N)c2c1COC(C)(C)C2,inhibition,at 10 µM unless noted,8.1% (inactive)
Cc1ccc(-n2c(SCC(=O)NCCC3=CCCCC3)nc3n[nH]c(C)c3c2=N)cc1Cl,inhibition,at 10 µM unless noted,39.4% (active)
CCOCCCNC(=O)C(NC(=O)CNC(=O)c1ccccc1)c1ccc(C)cc1 (stereo not given),inhibition,at 10 µM unless noted,38.2% (active)
CCCCNC(=O)CSc1nc2n[nH]c(C)c2c(=N)n1-c1cccc(Cl)c1C,inhibition,at 10 µM unless noted,-3.5% (inactive)
CCOCCCNC(=O)C(NC(=O)c1ccccc1O)c1ccccc1 (stereo not given),inhibition,at 10 µM unless noted,-7.8% (inactive)
COc1cccc(-n2c(SCC(=O)NC3CCCCC3)nc3n[nH]c(C)c3c2=N)c1,inhibition,at 10 µM unless noted,-7.2% (inactive)
CCOCCCNC(=O)C(NC(=O)CNC(=O)c1ccccc1)c1ccc(OC)cc1 (stereo not given),inhibition,at 10 µM unless noted,-2.8% (inactive)
CCOCCCNC(=O)C(NC(=O)c1ccc(=O)[nH]c1)c1ccc(Cl)cc1 (stereo not given),inhibition,at 10 µM unless noted,38.8% (active)
O=C(CCCCCn1c(=S)[nH]c2ccsc2c1=O)NC1CCCCC1,inhibition,at 10 µM unless noted,-20.3% (inactive)
Cc1ccc(NC(=O)c2cc3ccccc3o2)cc1,inhibition,at 10 µM unless noted,8.6% (inactive)
CCOCCCNC(=O)C(NC(=O)c1ccc(=O)[nH]c1)c1ccc(C)cc1 (stereo not given),inhibition,at 10 µM unless noted,-4% (inactive)
COc1ccc(N(C)C(=O)C2CCN(S(=O)(=O)c3cccc4nsnc34)CC2)cc1,inhibition,at 10 µM unless noted,9.7% (inactive)
Cc1ccccc1C(=O)NC(=S)NC1CC1,inhibition,at 10 µM unless noted,12.2% (inactive)
COc1ccccc1C(=O)COC(=O)CNS(=O)(=O)c1ccc(NC(C)=O)cc1,inhibition,at 10 µM unless noted,16.9% (inactive)
Cc1cc(NC(=O)c2ccccc2C)no1,inhibition,at 10 µM unless noted,17% (inactive)
CCOCCCNC(=O)C(NC(=O)Cc1c[nH]c2ccccc12)c1ccc(OC)cc1 (stereo not given),inhibition,at 10 µM unless noted,6.3% (inactive)
COC(=O)c1ccc2c(C(C)(C)O)c(C(C)(C)O)[nH]c2c1,inhibition,at 10 µM unless noted,2.7% (inactive)
O=C(Nc1cccc(Cl)c1Cl)c1ccccc1NC(=O)C1CC=CCC1C(=O)O (stereo not given),inhibition,at 10 µM unless noted,11% (inactive)
CCCN1C2CCCC1CC(NC(=O)NC13CC4CC(CC(C4)C1)C3)C2 (stereo not given),inhibition,at 10 µM unless noted,13.5% (inactive)
COc1cccc(C(C(=O)NC2CCCC2)N(C(=O)c2ccco2)c2cccc(C(C)=O)c2)c1OC (stereo not given),inhibition,at 10 µM unless noted,24.9% (inactive)
CCCn1c(CCNc2nc(-c3ccc(OC)cc3)cs2)nc2ccccc21,inhibition,at 10 µM unless noted,-2.4% (inactive)
O=C(CSc1ncnc2c1oc1ccccc12)NC1CCCC1,inhibition,at 10 µM unless noted,15.8% (inactive)
O=C(CSc1ncnc2c1nnn2Cc1ccc(F)cc1)NC1CCCC1,inhibition,at 10 µM unless noted,23.4% (active)
O=C(Cc1ccc(F)cc1)NC1CCCC1,inhibition,at 10 µM unless noted,9.3% (inactive)
COc1ccc(-c2cc(C(=O)N(C)Cc3ccc(OC)c(OC)c3OC)c3ccccc3n2)cc1OC,inhibition,at 10 µM unless noted,19% (inactive)
Cc1nnc(NC2=NCCCCC2)o1,inhibition,at 10 µM unless noted,37.9% (active)
Cn1cccc1C(=O)N1CCc2ccccc2C1,inhibition,at 10 µM unless noted,19.1% (inactive)
CCC(C)c1ccc(NC(=S)N2CCCC2)cc1 (stereo not given),inhibition,at 10 µM unless noted,-2.6% (inactive)
COc1cc(/C=N/O)ccc1OCc1ccc([N+](=O)[O-])cc1,inhibition,at 10 µM unless noted,12.2% (inactive)
COc1ccc(C(=O)/C=C/c2ccc(-c3ccccc3)cc2)cc1CSCC(=O)O,inhibition,at 10 µM unless noted,3% (inactive)
COC(=O)c1ccc(COc2ccc(/C=C/C(=O)c3ccc(OC)c(CSCC(=O)O)c3)cc2OC)cc1,inhibition,at 10 µM unless noted,34.2% (active)
CC(=O)Nc1ccc(N2C(=O)CC(Sc3nccc(C)n3)C2=O)cc1 (stereo not given),inhibition,at 10 µM unless noted,-0.3% (inactive)
Cn1c(NC(=O)c2ccccc2)nc2ccccc21,inhibition,at 10 µM unless noted,7.4% (inactive)
CCc1ccc(S(=O)(=O)N/N=C\c2ccc([N+](=O)[O-])o2)cc1,inhibition,at 10 µM unless noted,9.4% (inactive)
Cc1cc2ccccn2c1C(=O)c1cccc(F)c1,inhibition,at 10 µM unless noted,17.6% (inactive)
Cc1ccc(C(C[N+](=O)[O-])c2c(C)cc3ccccn23)cc1 (stereo not given),inhibition,at 10 µM unless noted,98.9% (active)
CCC1=Nc2cc(C(=O)NCCCN3CCOCC3)ccc2Sc2ccc(Br)cc21,inhibition,at 10 µM unless noted,7.2% (inactive)
CCc1ccc(CN(C)C(=O)C2CCC(=O)N(Cc3cccc(OC)c3)C2)nc1 (stereo not given),inhibition,at 10 µM unless noted,9.6% (inactive)
Cc1oc2cc3oc(=O)ccc3cc2c1C,inhibition,at 10 µM unless noted,8.6% (inactive)
CN(C)CCCN(C(=O)COc1ccccc1)c1nc2c(Cl)cccc2s1,inhibition,at 10 µM unless noted,3.9% (inactive)
COc1cccc2sc(N(CCCN(C)C)C(=O)CCS(=O)(=O)c3ccccc3)nc12,inhibition,at 10 µM unless noted,14.3% (inactive)
Cc1cccc2sc(N(CCCN(C)C)C(=O)CCS(=O)(=O)c3ccccc3)nc12,inhibition,at 10 µM,78.1% (active)
same,inhibition,"triplicate retest, at 20 µM",99.3%
CC(C)CCNC(=O)c1ccc2c(Cl)c3c(nc2c1)CCC3,inhibition,at 10 µM unless noted,16.8% (inactive)
Cc1ccc(N(Cc2cc(=O)[nH]c3ccccc23)C(=O)CCl)cc1,inhibition,at 10 µM unless noted,17.4% (inactive)
O=C(CC(O)(C(F)(F)F)C(F)(F)F)Nc1ccc(Cl)c(Cl)c1,inhibition,at 10 µM,78.5% (active)
same,inhibition,"triplicate retest, at 20 µM",110%
Cc1ccc(NC(=O)C/C(N)=N/O)cc1Cl,inhibition,at 10 µM unless noted,-8.9% (inactive)
O=C(CC(=O)Nc1ccc(Cl)c(Cl)c1)N/N=C/c1ccc(O)cc1,inhibition,at 10 µM unless noted,21.7% (inactive)
COc1ccc(C(=O)C2CCCN(C(=O)c3cc(C)on3)C2)cc1F (stereo not given),inhibition,at 10 µM unless noted,4% (inactive)
